High-throughput results: PubChem, Broad Institute
This is a sample that favours compounds with a hit; in the whole collection about 2.8% have one here.
SIRT5 inh = SIRT5 desuccinylase inhibitors, primary screen, biochemical, fluorescence imaging, single point, set 5 | inhibition, % at 15 µM | Purified SirT5, succinyl-peptide AMC, trypsin-coupled fluorescence | NAD-dependent protein deacylase sirtuin-5, mitochondrial (Homo sapiens), Q9NXA8 | 1.1% of 330,000 active; in the data active = inhibition above about 15%
FGF22 binding = binders of human FGF22 protein, primary screen, FGF22 synaptogenesis inhibitor project, biophysical, thermal shift, single point | Fibroblast growth factor 22 (Homo sapiens), Q9HCT0 | recombinant FGF22 thermal shift, SYPRO orange fluorescence; percent of sucrose octasulfate shift, DMSO zero | activity (Tm shift, normalised), % at 9.99 µM | 1.5% of 340,000 active;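 active = mean Tm shift, scaled 0 neutral to 100 positive control, at about 1.3% or above, every replicate too, limit read from the data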
Target sequence (Q9HCT0 whole entry, looked up): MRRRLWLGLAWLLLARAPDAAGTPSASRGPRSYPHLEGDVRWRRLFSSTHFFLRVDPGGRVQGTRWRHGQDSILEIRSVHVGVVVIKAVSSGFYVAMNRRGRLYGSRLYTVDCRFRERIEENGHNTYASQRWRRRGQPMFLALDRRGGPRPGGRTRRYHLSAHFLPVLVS
PglD inh = C. jejuni PglD acetyltransferase inhibitors, primary screen, biochemical, DTNB colorimetric, single point. purified PglD enzyme, DTNB colorimetric CoA detection. 0.098% of 360,000 active. UDP-N-acetylbacillosamine N-acetyltransferase PglD (Campylobacter jejuni). inhibition, % at 12.5 µM; in the data active = inhibition above about 16%, passing the limit was not always enough
CDK5 inh = inhibitors of human CDK5/p35 kinase, primary screen, biochemical, single concentration. 0.01% of 330,000 active. Recombinant CDK5/p35, ADP-Glo luminescence, 60 min. Cyclin-dependent kinase 5 (Homo sapiens) + Cyclin-dependent kinase 5 activator 1 (Homo …. inhibition, % at 10 µM;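 active = highest replicate inhibition of at least 50% and at least 75% of replicates reaching 50%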
PvdQ inh = P. aeruginosa PvdQ acylase inhibitors, primary screen, biochemical, fluorescence, plate reader and imaging, single point; PvdQ acylase [Pseudomonas aeruginosa LESB58]; purified PvdQ acylase; inhibition, % at 10 µM; 0.063% of 340,000 active; in the data active = inhibition above about 30%, passing the limit was not always enough
dFosB activator = activators of delta FosB homodimer, primary screen, biochemical, fluorescence polarization, TAMRA-CDK5 oligo, single point | Protein FosB (Mus musculus), P13346 | purified delta FosB; percent of positive-control signal above neutral wells | activation, % at 25 µM | 0.99% of 340,000 active | AID 493131, 2011;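 active = mean activation above about 17%, with every replicate also reaching it, limit read from the data, passing the limit was not always enough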
Target sequence (P13346 whole entry, looked up): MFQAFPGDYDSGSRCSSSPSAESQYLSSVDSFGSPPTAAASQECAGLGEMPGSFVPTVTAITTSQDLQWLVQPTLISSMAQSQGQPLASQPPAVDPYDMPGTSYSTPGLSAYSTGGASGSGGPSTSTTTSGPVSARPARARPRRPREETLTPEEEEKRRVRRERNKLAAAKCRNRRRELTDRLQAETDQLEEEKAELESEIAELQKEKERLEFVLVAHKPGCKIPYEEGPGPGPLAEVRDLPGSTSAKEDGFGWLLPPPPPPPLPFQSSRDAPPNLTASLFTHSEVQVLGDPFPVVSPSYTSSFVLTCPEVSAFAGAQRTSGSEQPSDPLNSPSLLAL
Of the large screens only hits and unclear results are named; the others gave an inactive call.

Cc1ccc2nc(-c3ccc(NC(=O)Cc4cccs4)cc3)[nH]c2c1	FGF22 binding 1.8
C[C@@H]1CN([C@@H](C)CO)S(=O)(=O)c2ccc(-c3cncnc3)cc2O[C@H]1CN(C)C(=O)CN(C)C	none (no result: CDK5 inh, PvdQ inh, dFosB activator)
Cc1ccc(-n2c(SCC(=O)N3CCCc4ccccc43)nnc2-c2cccnc2)c(C)c1	FGF22 binding 43.3 (no result: PglD inh)
CCCNC(=O)N1C[C@@H](C)[C@@H](OC)CN(C)C(=O)c2ccc(NC(=O)C3CCC3)cc2OC[C@H]1C	none (no result: CDK5 inh, PvdQ inh, dFosB activator)
COc1cc(N=Nc2ccc(Br)cc2)cc(C=O)c1O	SIRT5 inh 18 (no result: CDK5 inh, PvdQ inh, dFosB activator)
COc1ccc(S(=O)(=O)Nc2ccc3c(c2)C(=O)N([C@@H](C)CO)C[C@H](C)[C@H](CN(C)S(=O)(=O)c2ccccc2)OCCCC[C@@H](C)O3)cc1	SIRT5 inh 15.2 (no result: PglD inh, CDK5 inh, PvdQ inh, dFosB activator)
O=C(C[C@H]1CC[C@H]2[C@@H](COC[C@@H](O)CN2C(=O)c2ccc(F)cc2)O1)Nc1ccc(-c2ccccc2)cc1	none (no result: CDK5 inh, PvdQ inh, dFosB activator)
COc1ccc(N(CC(=O)N2CCc3ccccc32)S(=O)(=O)c2c(C)nn(C)c2C)cc1	none
COc1cc(CN(C)C)cc(C=O)c1O	none (no result: SIRT5 inh, FGF22 binding, PglD inh)
COc1ccccc1-[n+]1c(C)cc(/C=C2\Sc3ccccc3N2C)cc1C	none
CN(C)C(=O)c1cc(C(=O)c2ccc(Cl)cc2Cl)c[nH]1	none
O=C(O)C(Cc1ccccc1)N1C(=O)/C(=C/C=C/c2ccco2)SC1=S (configuration not stated)	SIRT5 inh 44.9 (no result: CDK5 inh)
CC(=O)Nc1ccc(NC(=O)Cn2c(-c3ccc(F)cc3)cnc2SCC(=O)Nc2c(C)cccc2C)cc1	dFosB activator 64 (no result: SIRT5 inh, FGF22 binding)
CC1(C)Cc2c(sc(NC(=S)NC(=O)c3ccccc3)c2C(=O)O)CO1	FGF22 binding 44 (no result: PglD inh)
O=C(CC(=O)NCc1ccc(Cl)cc1)NCc1ccccc1	none
CSc1ncccc1C(=O)Nc1cccc(S(=O)(=O)N2CCCCC2)c1	none
CC(=O)c1cn(CC(=O)Nc2cccc(C)c2C)c2ccccc12	SIRT5 inh 22
CC(NC(=O)c1ccncc1)C(c1cccs1)N1CCOCC1 (configuration not stated)	SIRT5 inh 20
N=C1/C(=C/c2ccc(-c3cccc(C(=O)O)c3)o2)C(=O)N=C2SC(CC(=O)N3CCOCC3)=NN12	SIRT5 inh 22
C[C@@H]1CN([C@H](C)CO)C(=O)c2cccc(NC(=O)Nc3ccc(C(F)(F)F)cc3)c2O[C@@H]1CN(C)Cc1ccc(-c2ccccc2)cc1	SIRT5 inh 103 (no result: CDK5 inh, PvdQ inh, dFosB activator)
C[C@@H]1CCCCO[C@H](CN(C)S(=O)(=O)c2cccs2)[C@@H](C)CN([C@@H](C)CO)C(=O)c2cc(NC(=O)CCC(F)(F)F)ccc2O1	none (no result: CDK5 inh, PvdQ inh, dFosB activator)
COc1ccc(-n2c(C)nn(CCOc3ccccc3)c2=O)cc1	none (no result: PglD inh)
O=C(Nc1ccc(S(=O)(=O)Nc2nccs2)cc1)c1cccc(N2C(=O)c3ccccc3C2=O)c1	none (no result: PglD inh)
COc1ccc(CNCC(O)(c2ccccc2)c2ccccc2)cc1OC	FGF22 binding 43 (no result: PglD inh)
Cc1ccc2scc(CN3CCCC3)c2c1	PvdQ inh 38
Cc1sc(NC(=O)c2ccco2)c(C(Nc2ccccn2)c2ccccc2)c1C (configuration not stated)	none (no result: SIRT5 inh, FGF22 binding, PglD inh)
COc1ccc(C(=O)Nc2ccc3c(c2)OC[C@H](C)NC[C@@H](C)[C@@H](OC)CN(C)C3=O)cc1	none (no result: CDK5 inh, PvdQ inh, dFosB activator)
COc1ccc(NC(=O)Nc2ccc3c(c2)C(=O)N([C@H](C)CO)C[C@@H](C)[C@@H](CN(C)C(=O)Nc2ccc(C(F)(F)F)cc2)O3)cc1	SIRT5 inh 15 (no result: CDK5 inh, PvdQ inh, dFosB activator)
COc1cc(C(=O)N2CCN(c3ccccn3)CC2)cc(OC)c1OC	CDK5 inh 89
CC1(C)C(Cl)C(=O)C(C(=O)c2ccccc2)C(=O)C1Cl (configuration not stated)	SIRT5 inh 94
O=S(=O)(N[C@H]1CC[C@@H](CCn2cc(-c3cccc(F)c3)nn2)O[C@@H]1CO)c1ccc(F)cc1	none (no result: CDK5 inh, PvdQ inh, dFosB activator)
Cc1ccc(SCC(=O)NCC2CCCO2)cc1 (configuration not stated)	FGF22 binding 43 (no result: PglD inh)
COc1ccc(S(=O)(=O)N(C)C[C@@H]2OCCCC[C@H](C)Oc3ccc(NS(=O)(=O)c4ccccc4)cc3C(=O)N([C@@H](C)CO)C[C@H]2C)cc1	none (no result: CDK5 inh, PvdQ inh, dFosB activator)
Cc1noc(C)c1NC(=O)Nc1ccc2c(c1)CC(=O)N([C@H](C)CO)C[C@@H](C)[C@@H](CN(C)S(=O)(=O)c1ccc(F)cc1)O2	none (no result: CDK5 inh, PvdQ inh, dFosB activator)
O=C(C[C@@H]1C[C@@H]2c3cc(NC(=O)c4cccnc4)ccc3O[C@@H]2[C@@H](CO)O1)NCC1CC1	none (no result: CDK5 inh, PvdQ inh, dFosB activator)
C[C@@H]1CN([C@H](C)CO)C(=O)c2cc(NC(=O)CCC(F)(F)F)ccc2O[C@@H](C)CCCCO[C@@H]1CN(C)Cc1ccc(C(F)(F)F)cc1	SIRT5 inh 21 (no result: CDK5 inh, PvdQ inh, dFosB activator)
C[C@H](CO)N1C[C@H](C)[C@@H](CN(C)CC2CCCCC2)OCCCC[C@H](C)Oc2ccc(NC(=O)c3ccccc3)cc2C1=O	none (no result: CDK5 inh, PvdQ inh, dFosB activator)
C[C@@H]1CN([C@@H](C)CO)S(=O)(=O)c2ccc(Br)cc2O[C@@H]1CN(C)Cc1ccccc1	none (no result: CDK5 inh, PvdQ inh, dFosB activator)
COc1ccc2c3c(n(C)c2c1)[C@@H](CO)N(C(=O)c1cccnc1)CC31CN(S(C)(=O)=O)C1	none (no result: PglD inh, CDK5 inh, PvdQ inh, dFosB activator)
C[C@@H]1CN([C@@H](C)CO)C(=O)c2cc(NS(=O)(=O)c3cccs3)ccc2O[C@@H](C)CCCCO[C@@H]1CN(C)S(=O)(=O)c1ccccc1	none (no result: CDK5 inh, PvdQ inh, dFosB activator)
CCO[C@@H]1OC(C(=O)NCc2nc3ccccc3[nH]2)=C[C@H](c2csc3ccccc23)[C@H]1CCCO	SIRT5 inh 31
c1ccc(-n2cc(CN3CCC(N4CCOCC4)CC3)c(-c3ccc4c(c3)OCO4)n2)cc1	none
Cc1ccc2[nH]c(C(=O)O)c(-c3ccccc3)c2c1	none (no result: SIRT5 inh, FGF22 binding)
Cc1ccc(/C=N\NC(=O)COc2ccc(C)cc2[N+](=O)[O-])cc1	FGF22 binding 43.2 (no result: PglD inh)
COc1ccc2oc(=N)c(C(=O)NCc3ccccc3)cc2c1	SIRT5 inh 20.0
O=C(NCC[C@H]1CC[C@H](NS(=O)(=O)c2ccc(F)cc2)[C@@H](CO)O1)c1ccccc1F	none (no result: FGF22 binding, PglD inh, CDK5 inh, PvdQ inh, dFosB activator)
O=C(C[C@@H]1CC[C@@H](NC(=O)Nc2ccc(F)cc2)[C@H](CO)O1)NCc1ccccn1	none (no result: CDK5 inh, PvdQ inh, dFosB activator)
CCn1cc(C(=O)O)c(=O)c2cnc(N3CCN(C(=S)NC(=O)c4ccc(OC)cc4)CC3)nc21	SIRT5 inh 29
Cc1cccc(S(=O)(=O)N2CC[C@@H]3[C@H]2c2cc(-c4ccccc4F)ccc2N(C)[C@H]3CO)c1	none (no result: CDK5 inh, PvdQ inh, dFosB activator)
O=C(NC1CCCC1)N[C@@H]1CC[C@H](CC(=O)N2CCOCC2)O[C@H]1CO	SIRT5 inh 25 (no result: CDK5 inh, PvdQ inh, dFosB activator)
Cc1ccc(OCC(=O)Nc2ccncc2)c(C)c1	none
